Measured values published in PubChem BioAssay (NCI).
About 83,000 compounds went through this panel and 20% of them were active in at least one assay; those are over-represented in the sample as a whole.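 The endpoint reported here, percent growth, reads 100 for growth as untreated, 0 for no net growth and -100 for all cells dead.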 Values without a mark were called inactive. Activity calls are given as the source filed them. Rule for the calls: active = growth percent below 10; inactive = the rest.

What follows are molecules tested on MDA-MB-468 breast (assay: NCI-60 one-dose screen, 48 h (100 = growth as untreated, 0 = no growth, -100 = all killed)). Conditions: 10 µM unless noted.

Row | SMILES | growth
1 | COc1c(B(O)O)cc(C)cc1-c1nc2ccc3[nH]ncc3c2c2c1CCCC2 | 28.2%
2 | C=C(C)[C@@H]1CC[C@]2(C(=O)N[C@@H](Cc3ccccc3)C(=O)OC)CC[C@]3(C)[C@H](CC[C@@H]4[C@@]5(C)CCC(=O)C(C)(C)[C@@H]5CC[C@]43C)[C@@H]12 | 84.2%
3 | C#Cc1ccc(-n2c(/C=C/c3ccc(O)cc3)nc3ncccc3c2=O)cc1 | -10.6% (active)
4 | CCn1c(SCC(=O)Nc2cccc(C(=O)/C=C/c3ccccc3Cl)c2)nc2ccccc2c1=O | 76.7%
5 | COc1cc2c(cc1-c1c(C)noc1C)ncc1nc(C3CCOCC3)n([C@@H](C)COC(F)F)c12 | 47.5%
6 | CC/C(=C(/c1ccc(O)cc1)c1ccc(OCCN2CCCCC2)cc1)c1ccc(OC)cc1 | 60.7%
7 | CC(C)c1ccc(-n2c(=S)[nH]c3sc4c(c3c2=O)CCC(=O)C4)cc1 | 58.6%
8 | Nc1c(CNCc2nnn(Cc3ccccc3)c2N)nnn1Cc1ccccc1 | 100%
9 | O=[N+]([O-])c1ccc([I+]c2ccccc2)cc1 | -5.9% (active)
10 | Nc1nc(N)c2c(n1)NC(c1ccc(Cl)cc1)CC(c1cccc(Nc3ccncc3)c1)=N2 (stereo not drawn) | 57.4%
11 | Oc1c(CN2CCN(c3ccccc3F)CC2)cc(Br)c2cccnc12 | -43% (active)
12 | c1cnc2n[nH]c(Nc3ncnc4c3sc3ncccc34)c2c1 | 96.5%
13 | CCN(CC)CCn1c(=O)c2cc(OC)c(OC)cc2c2ccc3cc4c(cc3c21)OCO4 | -13.5% (active)
